This note sets out measurements from PubChem BioAssay (NCI).

Molecules are shown by their SMILES. Compounds without any hit were thinned out: in the full panel of roughly 79,000, 15% have a hit. Unmarked numbers belong to inactive results. Activity calls are given as the source filed them. No stated cut-off is given here; in the data, active means growth inhibition above about 70%; inactive means the rest.

A short description of the test: NCI Yeast Anticancer Drug Screen. Data for the rad18 strain (AID 177). As to conditions: S. cerevisiae rad18 mutant growth inhibition, active compounds read high. Here is the method: Growth inhibition of yeast strains with defined genetic alterations is measured as a screen for potential anti-cancer activity. Selected strains with alterations in DNA damage repair or cell cycle control were exposed to compounds and growth inhibition was measured relative to vehicle treated controls. The strain used in this assay is rad18

On to `O=C1C(=O)N(c2ccccc2)[C@@]2(c3ccccc3)C(=Nc3ccccc3)OC(c3ccccc3)=C12`, for which the growth inhibition (at 1.2 µM) was -3%; the growth inhibition (at 3.7 µM) is 0%; the growth inhibition (at 11.0 µM) was 2%; the growth inhibition (at 33.0 µM) was 4%; the growth inhibition (at 100.0 µM) was 30%.

For the compound `Cc1cccc(/C=N/NC(=S)NC2CCCCC2)n1`, the growth inhibition (at 1.2 µM) was -5%; the growth inhibition (at 3.7 µM) is -4%; the growth inhibition (at 11.0 µM) is 3%; the growth inhibition (at 33.0 µM) was 20%; the growth inhibition (at 100.0 µM) was 19%.

On to `CC1(C2CC2)C(C#N)(C#N)C1(C#N)C#N`, for which the growth inhibition is 4% (at 1.2 µM); 9% (at 3.7 µM); 22% (at 11.0 µM); 53% (at 33.0 µM); 87% (active) (at 100.0 µM).

With `Cc1cc(C)c(S(=O)(=O)c2ccc(Cl)cc2)c(C)c1`, the growth inhibition is, setting by setting: (at 1.2 µM) -9%; (at 3.7 µM) -10%; (at 11.0 µM) -13%; (at 33.0 µM) -9%; (at 100.0 µM) 16%.

`CCCCS(=O)(=O)Nc1ccc(Nc2c3ccccc3nc3ccccc23)c(OC)c1`: the growth inhibition runs as follows: (at 1.2 µM) -14%; (at 3.7 µM) -15%; (at 11.0 µM) 0%; (at 33.0 µM) 78% (active); (at 100.0 µM) 96% (active).

`NC(CCCCCCCCCCCCC(N)C(=O)c1ccccc1)C(=O)c1ccccc1` (stereo not given): the growth inhibition by setting is: (at 1.2 µM) -6%; (at 3.7 µM) -9%; (at 11.0 µM) 41%; (at 33.0 µM) 96% (active); (at 100.0 µM) 96% (active).

Consider `COc1cc(OC)c(CSCC(NC(=O)OCC2c3ccccc3-c3ccccc32)C(=O)O)c(OC)c1` (stereo not given), for which the growth inhibition was 0% (at 1.2 µM); 8% (at 3.7 µM); 36% (at 11.0 µM); 96% (active) (at 33.0 µM); 97% (active) (at 100.0 µM).

As for `O=C(C#Cc1ccccc1)/C=C/c1ccccc1`, the growth inhibition reads like this: (at 1.2 µM) -5%; (at 3.7 µM) 4%; (at 11.0 µM) 13%; (at 33.0 µM) 81% (active); (at 100.0 µM) 95% (active).
